Screening data deposited in PubChem by Broad Institute.
The list is not random: actives were taken first. Their share in the collection is about 1.1%.
PfHsp40 rescue – rescue of yeast from PfHsp40 toxicity, primary screen, S. cerevisiae, ATP luminescence; S. cerevisiae expressing PfHsp40, growth rescue; growth rescue, % at 12.5 µM; actives 0.68% (n = 340,000); in the data active = growth rescue above about 28%, passing the limit was not always enough; inconclusive = no clear call, values can overlap the other calls;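 note: yeast W303a lacking pdr1 and pdr3 grown in galactose medium; growth measured after three days at 30 °C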
Mtb BioA inh – M. tuberculosis BioA enzyme inhibitors, primary screen, biochemical, plate reader, single point, HTS; inhibition, % at 9.99 µM; purified M. tuberculosis BioA enzyme; AID 602481, 2012; actives 0.096% (n = 360,000); in the data active = inhibition above about 40%; inconclusive = no clear call, values can overlap the other calls
FadD28 binding – inhibitors of FadD28 bisubstrate probe binding, primary screen, biochemical, fluorescence polarization, single point; Mycobacterium tuberculosis FadD28 fatty-acid-AMP ligase; actives 0.22% (n = 360,000); AID 588549, 2011; inhibition, % at 12.5 µM; in the data active = inhibition above about 8.5%, passing the limit was not always enough; inconclusive = no clear call, values can overlap the other calls
PrP 5UTR inh – inhibition of PrP 5' UTR reporter expression; cell-based PrP 5' UTR mRNA reporter, plate reader; inhibition, % (no concentration beside the values); actives 0.35% (n = 340,000); AID 488862, 2010; in the data active = inhibition above about 52%; note: 0 = median of the neutral control wells
TcdB inh – TcdB glycohydrolase inhibitors, primary screen, biochemical, single point, plate reader; TcdB glycohydrolase enzymatic assay; inhibition, % at 9.99 µM; actives 0.24% (n = 350,000); AID 652162, 2013; in the data active = inhibition above about 10%
Target sequence (P18177 whole entry, looked up): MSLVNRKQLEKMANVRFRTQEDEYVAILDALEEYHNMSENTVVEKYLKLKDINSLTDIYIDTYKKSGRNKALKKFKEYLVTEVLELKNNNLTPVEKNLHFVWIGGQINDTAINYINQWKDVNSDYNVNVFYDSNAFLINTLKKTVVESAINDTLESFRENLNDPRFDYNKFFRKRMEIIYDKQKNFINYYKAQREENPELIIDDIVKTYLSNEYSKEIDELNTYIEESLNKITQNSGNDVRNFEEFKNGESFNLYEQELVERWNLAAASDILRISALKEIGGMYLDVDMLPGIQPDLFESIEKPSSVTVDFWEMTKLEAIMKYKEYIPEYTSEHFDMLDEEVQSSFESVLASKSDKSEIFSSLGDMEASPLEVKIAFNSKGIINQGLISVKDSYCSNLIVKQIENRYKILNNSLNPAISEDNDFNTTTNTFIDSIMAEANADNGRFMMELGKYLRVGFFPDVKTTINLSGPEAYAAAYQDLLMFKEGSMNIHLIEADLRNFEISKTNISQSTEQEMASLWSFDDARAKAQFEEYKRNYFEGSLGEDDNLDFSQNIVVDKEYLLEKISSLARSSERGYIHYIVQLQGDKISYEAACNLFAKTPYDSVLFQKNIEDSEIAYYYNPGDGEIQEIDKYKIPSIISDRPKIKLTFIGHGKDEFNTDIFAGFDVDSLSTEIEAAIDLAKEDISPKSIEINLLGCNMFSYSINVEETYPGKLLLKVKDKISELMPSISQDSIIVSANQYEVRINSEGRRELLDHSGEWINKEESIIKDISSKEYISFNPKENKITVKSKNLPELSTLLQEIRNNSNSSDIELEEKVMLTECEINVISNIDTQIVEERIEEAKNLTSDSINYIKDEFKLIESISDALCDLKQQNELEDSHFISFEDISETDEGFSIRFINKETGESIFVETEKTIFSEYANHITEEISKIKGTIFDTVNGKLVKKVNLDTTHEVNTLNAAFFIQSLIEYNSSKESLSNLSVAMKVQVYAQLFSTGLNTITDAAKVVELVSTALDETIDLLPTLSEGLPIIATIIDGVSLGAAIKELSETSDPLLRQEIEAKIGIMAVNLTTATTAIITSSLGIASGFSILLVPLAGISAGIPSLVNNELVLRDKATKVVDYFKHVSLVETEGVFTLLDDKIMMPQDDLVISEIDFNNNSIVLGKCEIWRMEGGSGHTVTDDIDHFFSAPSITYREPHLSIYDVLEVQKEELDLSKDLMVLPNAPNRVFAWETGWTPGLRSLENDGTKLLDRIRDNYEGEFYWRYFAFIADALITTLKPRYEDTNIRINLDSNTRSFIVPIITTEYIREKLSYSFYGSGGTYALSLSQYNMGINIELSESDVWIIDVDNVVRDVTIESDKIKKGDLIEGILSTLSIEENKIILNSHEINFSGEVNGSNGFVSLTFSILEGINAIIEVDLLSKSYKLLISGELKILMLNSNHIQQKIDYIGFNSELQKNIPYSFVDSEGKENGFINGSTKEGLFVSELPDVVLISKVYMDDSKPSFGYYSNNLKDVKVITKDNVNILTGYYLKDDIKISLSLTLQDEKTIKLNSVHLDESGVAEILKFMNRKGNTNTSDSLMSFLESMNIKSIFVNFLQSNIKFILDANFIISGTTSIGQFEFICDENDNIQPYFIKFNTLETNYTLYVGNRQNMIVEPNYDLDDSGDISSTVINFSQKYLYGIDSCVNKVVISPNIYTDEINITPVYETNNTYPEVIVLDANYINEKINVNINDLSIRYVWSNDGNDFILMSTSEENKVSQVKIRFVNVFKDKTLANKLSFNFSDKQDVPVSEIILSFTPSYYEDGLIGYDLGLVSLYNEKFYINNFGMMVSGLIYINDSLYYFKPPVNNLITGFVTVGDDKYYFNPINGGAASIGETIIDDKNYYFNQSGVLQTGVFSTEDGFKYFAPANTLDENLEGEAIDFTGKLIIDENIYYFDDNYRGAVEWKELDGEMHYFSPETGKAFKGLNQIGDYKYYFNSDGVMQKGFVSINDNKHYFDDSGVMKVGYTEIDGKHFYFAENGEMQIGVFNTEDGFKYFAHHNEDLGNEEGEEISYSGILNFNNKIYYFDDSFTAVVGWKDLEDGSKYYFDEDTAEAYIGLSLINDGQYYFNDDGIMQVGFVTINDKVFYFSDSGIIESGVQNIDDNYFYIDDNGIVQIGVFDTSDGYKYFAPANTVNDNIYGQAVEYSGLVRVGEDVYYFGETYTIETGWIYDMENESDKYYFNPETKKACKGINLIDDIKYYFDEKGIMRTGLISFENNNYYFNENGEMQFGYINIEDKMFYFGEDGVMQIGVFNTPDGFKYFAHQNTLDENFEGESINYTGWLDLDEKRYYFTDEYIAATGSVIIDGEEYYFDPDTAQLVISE
* = called active by the depositor; ? = inconclusive; / = no result given.

SMILES	PfHsp40 rescue	Mtb BioA inh	FadD28 binding	PrP 5UTR inh	TcdB inh
COc1cccc(C(=O)Nc2nnc(-c3ccccc3)s2)c1OC	2	-1	-4	-65	1
CN(c1ccccc1)S(=O)(=O)c1cccc(C(=O)NCCc2ccc(O)c(O)c2)c1	1	/	-1	-17	15*
C=CCOc1ccc(C(c2c(C(=O)O)[nH]c3ccccc23)c2c(C(=O)O)[nH]c3ccccc23)cc1	23	3	40*	-22	0
CCCCC(=O)NC(=S)Nc1cc([N+](=O)[O-])ccc1OC	?	-1	-3	-22	2
CC(=O)Nc1ccc2c(c1)C(=O)N(C)[C@H]1CC[C@@H](CC(=O)NCc3ccccc3Cl)O[C@@H]1CO2	/	2	/	/	0
Cc1ccc(NC(=O)c2cc(N3C(=O)C=CC3=O)ccc2N2CCOCC2)cc1Cl	36*	/	-5	-63	0
O=C1NC(=S)SC1=Cc1ccc(Cl)cc1	-1	2	-1	-18	3
Cn1c(CNc2ccc(Cl)cc2)nnc1SCC#N	-1	/	0	-15	0
CCOc1ccccc1C1CC(=O)Nc2cc(C)c(C)cc21 (centres undefined)	-1	-1	-5	-10	1
COC(=O)C1=C(c2ccc(OCc3ccccc3)cc2)C[C@@H]2CC[C@H]1N2C(=O)NCCCc1ccccc1	0	-1	0	-14	12*
O=C(O)c1cccc(NN=C2c3ccccc3-c3ccccc32)c1	269*	/	13*	-24	1
CCOC(=O)CN1C(=O)N[C@@H](c2cccc(F)c2)C(C(C)=O)=C1C	1	-1	-4	-14	2
O=C(NCC1CCCO1)c1ccc2c(c1)N(Cc1ccccc1)C(=O)CS2=O (centres undefined)	-1	0	-2	-16	1
N#CC1=C(N)Oc2ccc3ccc(O)cc3c2C1c1ccsc1 (centres undefined)	1	/	15*	-26	-1
CCN(CC)CCNc1ccc(C)c2sc3ccc(O)cc3c(=O)c12	0	/	0	-13	29*
CCC(=O)N1[C@@H]2Cn3c(ccc(C4=CCCC4)c3=O)[C@H]1[C@@H](C(=O)N[C@H](C)c1ccccc1)[C@@H]2CO	/	-1	/	/	1
Cc1ccc(S(=O)(=O)N[C@@H]2C=C[C@@H](CC(=O)O)O[C@H]2CO)cc1	/	2	/	/	-3
O=C(O)COc1ccc(Br)cc1CP(=O)(c1ccccc1)c1ccccc1	0	/	-2	-24	0
Cc1ccc(SCCC(=O)N2CCOCC2)cc1	0	-1	-1	-42	0
COc1ccc(S(=O)(=O)Nc2ccc3c(c2)C(=O)N([C@@H](C)CO)C[C@@H](C)[C@@H](CN(C)S(=O)(=O)c2ccc(F)cc2)O3)cc1	/	2	/	/	2
O=C1/C(=C/C=C/c2ccco2)SC(=S)N1NS(=O)(=O)c1ccccc1	2	-3	47*	-2	-2
O=C(Cc1ccncc1)Nc1ccc2c(c1)[C@@H]1C[C@H](CC(=O)NC3CCCC3)O[C@@H](CO)[C@@H]1O2	/	-4	/	/	0
Cc1ccc(S(=O)(=O)N(C)C[C@@H]2Oc3c(NC(=O)C4CCCCC4)cccc3C(=O)N([C@H](C)CO)C[C@@H]2C)cc1	/	-4	/	/	-13
COc1ccc(NC(=O)N(C)C[C@@H]2OCCCC[C@@H](C)Oc3ccc(NS(=O)(=O)c4ccc(C)cc4)cc3C(=O)N([C@@H](C)CO)C[C@@H]2C)cc1	/	-3	/	/	1
C[N+](C)(C)CCCCCC[N+](C)(C)C	0	-1	-5	-16	1
SMILES	PfHsp40 rescue	Mtb BioA inh	FadD28 binding	PrP 5UTR inh	TcdB inh
COc1cc(O)ccc1C(=O)CCc1ccc(O)cc1	0	0	-1	-11	17*
Cc1c(Cc2c(Cl)cccc2Cl)c(=O)ccn1C(C)c1ccccc1 (centres undefined)	52*	11	-5	-30	/
Cc1cccc(NC(=S)NNC(=O)c2cc3c(s2)CCC(C)C3)c1C (centres undefined)	31*	1	3	0	0
COc1ccc(C#Cc2cnc3c(c2)C(=O)N([C@H](C)CO)C[C@H](C)[C@@H](CN(C)C(=O)c2ccccc2F)O3)cc1	/	-1	/	/	0
N=C(N)c1ccc(N=Nc2c(O)ccc3c2[nH]c2ccccc23)cc1	2	/	1	-15	14*
COc1cnn(-c2ccccc2)c(=O)c1SCc1ccc(Cl)cc1Cl	88*	1	-1	-12	/
O=C(c1ccc([N+](=O)[O-])c(CS(=O)(=O)c2ccc(Cl)cc2)c1)N1CCCC1	41*	1	-3	-21	0
C[C@H](CO)N1C[C@H](C)[C@@H](CN(C)C(=O)Nc2ccc(C(F)(F)F)cc2)OCCCC[C@H](C)Oc2ccc(NC(=O)c3ccncc3)cc2C1=O	/	0	/	/	0
CCC1(CC)C(=O)NC(=Nc2cccc(C(F)(F)F)c2)NC1=O	111*	0	-2	-17	0
O=C1NC2C(=CC(O)C(O)C2O)c2cc3c(cc21)OCO3 (centres undefined)	0	/	-6	3	-11
O=c1c2cc(Cl)ccc2nc(-c2ccccc2)n1O	195*	/	-2	-26	1
Cc1[nH]c2ccccc2c1C(C#N)(C#N)C1C(=O)c2ccccc2C1=O	-1	-1	18*	-8	1
CCCN1[C@H](C(=O)NC2Cc3ccccc3C2)[C@@H](CO)[C@@H]2Cn3c(ccc(C4=CCCCC4)c3=O)[C@@H]21	/	4	/	/	0
CCN(CC)S(=O)(=O)c1ccc(N2CCOCC2)c(NC(=O)C(=O)c2c(-c3ccccc3)cc3ccccn23)c1	130*	-3	-4	-20	/
C/C(=N/NC(=O)c1cc2ccccc2cc1O)C1C(=O)c2ccccc2C1=O	0	0	37*	-37	/
O=C(/C=C/c1ccccc1)NC(=S)Nc1ccccc1	102*	-2	-1	-7	0
COc1ccc2c3c(n(C)c2c1)[C@H](CO)N(C(=O)C1CC1)CC31CN(C(=O)Nc2cccc(F)c2)C1	/	/	/	/	-2
COCCCNC(=O)c1ccc(S(=O)(=O)c2ccc(C)cc2)c(NC(C)=O)c1	91*	-1	-2	-34	2
CN(C)/C=C(\C#N)C(=O)Nc1ccc(O)cc1F	1	/	0	-17	19*
C[C@@H]1CN([C@@H](C)CO)C(=O)c2cc(NC(=O)Nc3cccc4ccccc34)ccc2O[C@@H](C)CCCCO[C@H]1CN(C)Cc1ccc(Cl)c(Cl)c1	/	-1	/	/	0
C[C@H]1CCCCO[C@H](CN(C)Cc2ccc3c(c2)OCO3)[C@@H](C)CN([C@@H](C)CO)C(=O)c2cc(NC(=O)c3ccccc3)ccc2O1	/	0	/	/	0
CCN(CC)C(=O)c1ccc2c(c1)C1C(Cl)C(Sc3ccccc3[N+](=O)[O-])CC1C(C(=O)O)N2 (centres undefined)	3	/	34*	-15	/
COc1ccc2c3c([nH]c2c1)[C@H](CO)N(C(=O)Nc1c(C)noc1C)CC31CN(CC2CCOCC2)C1	/	/	/	/	1
Cn1cc(C(=O)N/N=C/C(Br)=C/c2ccccc2)ccc1=O	-1	/	-2	-29	0
CCc1cccc(NC(=O)COC(=O)/C=C/c2cccs2)c1	0	21	20*	-15	0
O=C(NCCc1ccccc1)c1ccc2nc(-c3ccco3)c(-c3ccco3)nc2c1	-1	-1	0	-19	/
